# Experimental data taken from PubChem BioAssay AID1159580 (chemical genetic matrix, 2015).
# Several values for one entry are separate records, joined by “and”; a condition that tells them apart may be missing. Equal values may be shown once. In all, about 5,500 compounds went through this assay and about 2,000 (36%) were called active. Not shown: some 18% with an inconclusive outcome. The list shows a part of the results. Unmarked numbers belong to inactive results. Rule as the data show it: active = normalized growth mostly below about 0.91 (no sharp cut-off); inconclusive = no clear call, values can overlap the other calls; inactive = mostly above about 0.92.
# Assay: chemical genetic growth profiling, strain panel (AID 1159580);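 also: tested at 20 µM; growth read once vehicle control cultures reached saturation at 30 °C; 1 = growth at the plate median or of vehicle wells; lower values mean less growth of the strain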
# Conditions: S. cerevisiae deletion strains, growth OD
structure (smiles),measurement,setting,value
COc1ccc2c(c1)OCC(Cc1ccc(OC)c(O)c1)C2=O (configuration not stated),normalized growth,"locus YAL013W, strain DEP1, active compounds read low",0.955
same,normalized growth,"locus YAL021C, strain ccr4, active compounds read low",0.993
same,normalized growth,"locus YAL026C, strain drs2, active compounds read low",0.965
same,normalized growth,"locus YAL030W, strain snc1, active compounds read low",0.953
same,normalized growth,"locus YBL061C, strain skt5, active compounds read low",0.961
same,normalized growth,"locus YBR009C, strain hhf1, active compounds read low",0.903 (active)
same,normalized growth,"locus YBR021W, strain FUR4, active compounds read low",0.873
same,normalized growth,"locus YBR023C, strain chs3, active compounds read low",0.929
same,normalized growth,"locus YBR171W, strain sec66, active compounds read low",0.937
same,normalized growth,"locus YBR229C, strain ROT2, active compounds read low",0.98
same,normalized growth,"locus YBR231C, strain swc5, active compounds read low",0.968
same,normalized growth,"locus YBR279W, strain paf1, active compounds read low",0.979
same,normalized growth,"locus YCL011C, strain gbp2, active compounds read low",0.922
same,normalized growth,"locus YCL016C, strain dcc1, active compounds read low",0.939
same,normalized growth,"locus YCL029C, strain bik1, active compounds read low",0.952
same,normalized growth,"locus YCL061C, strain MRC1, active compounds read low",0.933
same,normalized growth,"locus YCL069W, strain vba3, active compounds read low",0.956
same,normalized growth,"locus YCR088W, strain abp1, active compounds read low",0.963
same,normalized growth,"locus YDL005C, strain med2, active compounds read low",0.959
same,normalized growth,"locus YDL035C, strain GPR1, active compounds read low",0.972
same,normalized growth,"locus YDL040C, strain nat1, active compounds read low",0.967
same,normalized growth,"locus YDL074C, strain BRE1, active compounds read low",0.937
same,normalized growth,"locus YDL101C, strain DUN1, active compounds read low",0.942
same,normalized growth,"locus YDL185W, strain tfp1, active compounds read low",0.961
same,normalized growth,"locus YDL192W, strain arf1, active compounds read low",0.958
same,normalized growth,"locus YDR001C, strain nth1, active compounds read low",0.959
same,normalized growth,"locus YDR069C, strain doa4, active compounds read low",1.01
same,normalized growth,"locus YDR101C, strain arx1, active compounds read low",0.972
same,normalized growth,"locus YDR137W, strain rgp1, active compounds read low",0.974
same,normalized growth,"locus YDR159W, strain sac3, active compounds read low",0.867
same,normalized growth,"locus YDR162C, strain NBP2, active compounds read low",0.982
same,normalized growth,"locus YDR195W, strain ref2",1.23 [resistant] (active)
same,normalized growth,"locus YDR297W, strain sur2, active compounds read low",0.963
same,normalized growth,"locus YDR318W, strain mcm21, active compounds read low",0.93
same,normalized growth,"locus YDR334W, strain swr1, active compounds read low",0.977
same,normalized growth,"locus YDR335W, strain msn5, active compounds read low",0.973
same,normalized growth,"locus YDR388W, active compounds read low",0.967
same,normalized growth,"locus YDR392W, strain spt3, active compounds read low",0.449 (active)
same,normalized growth,"locus YDR502C, strain sam2, active compounds read low",0.909 (active)
same,normalized growth,"locus YEL003W, strain gim4, active compounds read low",0.933
same,normalized growth,"locus YEL037C, strain rad23, active compounds read low",0.964
same,normalized growth,"locus YEL061C, strain CIN8 (second series), active compounds read low",0.968
same,normalized growth,"locus YEL061C, strain CIN8, active compounds read low",0.978
same,normalized growth,"locus YER015W, strain faa2, active compounds read low",0.961
same,normalized growth,"locus YER016W, strain bim1, active compounds read low",0.965
same,normalized growth,"locus YER110C, active compounds read low",0.931
same,normalized growth,"locus YER111C, strain swi4, active compounds read low",0.962
same,normalized growth,"locus YER155C, strain BEM2 (second series), active compounds read low",0.757 (active)
same,normalized growth,"locus YER155C, strain BEM2, active compounds read low",0.963
same,normalized growth,"locus YER167W, strain BCK2, active compounds read low",0.981
same,normalized growth,"locus YFR010W, strain ubp6, active compounds read low",0.989
same,normalized growth,"locus YGL078C, strain dbp3, active compounds read low",0.92 (active)
same,normalized growth,"locus YGL086W, strain mad1, active compounds read low",0.934
same,normalized growth,"locus YGL167C, strain pmr1, active compounds read low",0.939
same,normalized growth,"locus YGL173C, strain kem1, active compounds read low",0.924
same,normalized growth,"locus YGL227W, strain vid30, active compounds read low",0.964
same,normalized growth,"locus YGL240W, strain doc1, active compounds read low",0.821 (active)
same,normalized growth,"locus YGL248W, strain PDE1, active compounds read low",0.9
same,normalized growth,"locus YGL253W, strain hxk2, active compounds read low",0.91 (active)
same,normalized growth,"locus YGR078C, strain PAC10, active compounds read low",0.914
same,normalized growth,"locus YGR135W, strain pre9, active compounds read low",0.868 (active)
same,normalized growth,"locus YGR252W, strain gcn5, active compounds read low",0.78
same,normalized growth,"locus YHR013C, strain ard1, active compounds read low",0.956
same,normalized growth,"locus YHR027C, strain rpn1, active compounds read low",0.944
same,normalized growth,"locus YHR030C, strain SLT2, active compounds read low",0.978
same,normalized growth,"locus YHR079C, strain IRE1 (second series), active compounds read low",0.964
same,normalized growth,"locus YHR079C, strain IRE1, active compounds read low",0.983
same,normalized growth,"locus YHR094C, strain hxt1, active compounds read low",0.969
same,normalized growth,"locus YHR129C, strain ARP1, active compounds read low",0.966
same,normalized growth,"locus YHR142W, strain chs7, active compounds read low",0.872 (active)
same,normalized growth,"locus YHR200W, strain rpn10, active compounds read low",0.975
same,normalized growth,"locus YIL066C, strain RNR3, active compounds read low",0.975
same,normalized growth,"locus YIL073C, strain SPO22, active compounds read low",0.881
same,normalized growth,"locus YIL125W, strain kgd1, active compounds read low",0.969
same,normalized growth,"locus YIR030C, strain dcg1, active compounds read low",0.942
same,normalized growth,"locus YJL092W, strain hpr5, active compounds read low",0.968
same,normalized growth,"locus YJL095W, strain BCK1 (second series), active compounds read low",0.94
same,normalized growth,"locus YJL095W, strain BCK1, active compounds read low",0.903 and 1
same,normalized growth,"locus YJL115W, strain asf1, active compounds read low",0.969
same,normalized growth,"locus YJL129C, strain trk1, active compounds read low",0.886
same,normalized growth,"locus YJL134W, strain LCB3, active compounds read low",0.981
same,normalized growth,"locus YJL154C, strain vps35, active compounds read low",0.964
same,normalized growth,"locus YJL164C, strain tpk1, active compounds read low",0.933
same,normalized growth,"locus YJL166W, strain qcr8, active compounds read low",0.844 (active)
same,normalized growth,"locus YJL168C, strain set2, active compounds read low",0.958
same,normalized growth,"locus YJL187C, strain SWE1 (second series), active compounds read low",0.926
same,normalized growth,"locus YJL187C, strain SWE1, active compounds read low",0.983
